Tau FP inhib – inhibitors of human tau fibril formation | K18 P301L tau heparin fibrillization, Alexa594 FP, 6 h | Potency, µM (highest dose often 57.7 µM), without a hit: at the highest dose activity, negative = inhibition, actives largely listed as inhibitors | P10636 | 280,000 compounds, 0.39% hits; further: nearly all actives have a fitted effect of over 55% in size
Target sequence (P10636 561-689 P618L limits assumed): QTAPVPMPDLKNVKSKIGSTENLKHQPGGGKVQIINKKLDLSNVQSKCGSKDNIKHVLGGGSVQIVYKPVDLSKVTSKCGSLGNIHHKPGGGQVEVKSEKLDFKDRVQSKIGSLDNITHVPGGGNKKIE
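Human K18 P301L fragment (15 uM unlabeled plus 0.24 uM Alexa 594-labeled) in 100 mM sodium acetate pH 7 with compound, aggregation induced by 20 uM heparin for 6 hr at 37 C. ThT (30 uM) added for 1 hr, then Alexa 594 FP read.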
PLK1 PBD inh – PLK1 (human) polo-box domain binding inhibition; Plk1 PBD binding of FITC phosphopeptide, fluorescence polarization; P53350; Potency, µM, without a hit: max response, negative = inhibition, actives largely listed as inhibitors; 360,000 compounds, 2.8% hits; further: series mostly up to about 57 µM; nearly all actives have a fitted effect of over 65% in size
Sfp inh – inhibitors of Bacillus subtilis Sfp phosphopantetheinyl transferase | Potency, µM, without a hit: largest response in the series, negative = inhibition, most hits filed as inhibitors | Q9F4F7 | 310,000 compounds, 3.5% hits | Biochemical Sfp PPTase activity, qHTS | AID 1490;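 further: the enzyme is Sfp with the accession as filed and its product quenches rhodamine fluorescence; 0% = enzyme reaction without inhibitor and -100% = no enzyme wells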
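Fluorescence-quenching assay: 15 nM Sfp-PPTase preincubated 15 min at room temperature with compound, then 5 uM rhodamine-CoA and 12.5 uM BHQ-2-labelled YbbR peptide added. Fluorescence (ex 525/em 598 nm) read at start and after 30 min; difference gives rate.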
Tau fluor counter – counter-screen for tau fibril formation inhibitors; tau K18 P301L Alexa594 fluorescence, heparin fibrillization; 280,000 compounds, 0.93% hits; AID 1463; Potency, µM (doses to about 57.7 µM), inactives show at the highest dose activity change, negative = decrease; further: nearly all actives have a fitted effect of over 55% in size
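Human tau K18 P301L (15 uM unlabeled, 0.24 uM Alexa 594-labeled) in 100 mM sodium acetate pH 7 with 20 uM heparin, 6 hr at 37 C. ThT 30 uM added, 1 hr ambient; Alexa 594 FP and total fluorescence read at 555/632 nm.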
Tau ThT inhib – blocks human tau fibril formation measured by thioflavin T; P10636; 270,000 compounds, 2.1% hits; Potency, µM (doses to about 57.4 µM), for inactives: at the top dose activity, negative = inhibition, hits mostly inhibitors; AID 1460; recombinant tau K18 P301L (four-repeat tau fragment), heparin-induced fibrillization, ThT fluorescence; further: nearly all actives have a fitted effect of over 55% in size
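Tau K18 P301L fragment (15 uM unlabeled plus 0.24 uM Alexa 594-labeled) in 100 mM sodium acetate pH 7 with compound, fibrillization induced by 20 uM heparin for 6 hr at 37 C. Thioflavin T (30 uM) added, fluorescence read after 1 hr (ex 450, em 510 nm).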
VDR inhibitor – inhibitors of human vitamin D receptor | VDR-SRC2-3 peptide fluorescence polarization, 2 h | Potency, µM, inactives show max response, negative = inhibition, hits mostly inhibitors | 400,000 compounds, 0.93% hits
Target sequence (P11473 whole entry, looked up): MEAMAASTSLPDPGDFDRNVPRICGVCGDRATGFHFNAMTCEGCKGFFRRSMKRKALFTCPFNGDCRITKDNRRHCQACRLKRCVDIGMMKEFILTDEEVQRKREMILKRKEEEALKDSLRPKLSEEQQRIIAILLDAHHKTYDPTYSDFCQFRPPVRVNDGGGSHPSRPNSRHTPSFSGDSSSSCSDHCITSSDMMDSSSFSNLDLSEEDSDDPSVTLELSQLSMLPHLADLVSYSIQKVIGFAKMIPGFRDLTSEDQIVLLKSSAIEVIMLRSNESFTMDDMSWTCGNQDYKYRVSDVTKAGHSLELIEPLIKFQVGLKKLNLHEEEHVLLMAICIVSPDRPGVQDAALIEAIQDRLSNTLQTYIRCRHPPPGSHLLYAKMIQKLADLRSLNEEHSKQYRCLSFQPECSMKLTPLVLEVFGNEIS
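Compounds are added to VDR with labelled SRC2-3 coactivator peptide and held 2 h at room temperature. Inhibition of the VDR–peptide interaction is then read as a change in fluorescence polarization.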
* hit, by the source's call; ? = inconclusive; nt = no result given; [ ] = dose if it differs, or a comment. Compounds with a hit are over-represented: about 6% of the library has one in this group of screens. The call rests on the fitted dose curve; in most records, active means well fitted curve in the direction sought with a large enough effect; inconclusive means small, poorly fitted or top-dose-only effect, or another doubt; inactive means no such curve, though single readings can be large; an effect the other way counts as inactive or inconclusive. Unless noted, on the % scale 0 is the no-effect control and ±100 the full control effect; potency means the concentration at half of the fitted maximal effect.

SMILES	Tau FP inhib	PLK1 PBD inh	Sfp inh	Tau fluor counter	Tau ThT inhib	VDR inhibitor
COc1cccc(C(=O)N(Cc2cccnc2)c2nc3c(OC)ccc(C)c3s2)c1OC	-3.6%	nt	nt	-27.1%	?	14.6%
CC(C)CC(=O)n1sc(NC(=O)c2ccccc2)nc1=O	?	-6.7%	-4.5%	-20.0%	22.4µM*	44.7µM*
CCOc1ccc(N2C(=O)CN(O)C=C3N=c4ccccc4=C32)cc1	-7.8%	nt	4.47µM*	-8.3%	-10.4%	nt
C=Cc1c(C)c2cc3nc(cc4[nH]c(cc5nc(cc1[nH]2)C(C)=C5CCC(=O)O)c(CCC(=O)OC)c4C)[C@@]1(C)C3=CC=C(C(=O)OC)[C@H]1C(=O)OC (tested in a mixture with another compound)	nt	nt	?	nt	nt	1.12µM*
CCOC(=S)N/C(=N\S(=O)(=O)c1ccc(C)cc1)c1ccccc1	-2.9%	23.8µM*	22.4µM*	-0.6%	-2.8%	-12.5%
O=C(N/N=C/C=C/c1ccc([N+](=O)[O-])cc1)C1COc2ccccc2O1 (stereo not given)	5.0%	-8.0%	-24.5%	15.8µM*[quencher]	4.47µM*	-1.9%
COc1ccccc1NC(=O)CSc1ncc2c(n1)-c1ccccc1N(Cc1ccccc1C)S2(=O)=O	?	nt	nt	-27.5%	-18.0%	-6.8%
CCOC(=O)C1(C)CCCN1C(=O)c1ccc(C(F)(F)F)nc1C (stereo not given)	nt	0.2%	nt	nt	nt	nt
CN(C)c1ccc(-c2ccc3ncnc(-n4ccnc4)c3c2)cc1	nt	nt	-21.7%	nt	nt	15.8µM*
Cc1ccc(C)c(NC(=O)CSc2nnc(CSc3nc(C)cc(C)n3)n2Cc2ccco2)c1	5.3%	-11.2%	44.7µM*	3.2%	-3.8%	-2.6%
O=C(/C=C/c1cn(CC(O)CN2CCCCCC2)c2ccccc12)c1ccccc1 (stereo not given)	-5.8%	nt	nt	?	?	3.5%
O=C(O)/C=C/C(=O)Nc1ccccc1-c1ccccc1NC(=O)/C=C/C(=O)O	?	-24.5%	7.94µM*	-16.0%	?	-9.4%
C=CC1=C(C(=O)O)N2C(=O)[C@@H](NC(=O)/C(=N\O)c3csc(N)n3)[C@H]2SC1 (stereo in doubt)	nt	-20.5%	nt	nt	nt	-4.1%
COc1cc(/C=C/C(=O)O)cc(S(=O)(=O)Nc2ccc3nc(C)sc3c2)c1OC	-2.0%	-17.9%	39.8µM*	0.0%	-13.5%	-0.1%
Nc1nc(SCC(=O)O)c2[nH]cnc2n1	nt	nt	nt	nt	nt	-7.0%
c1ccc2c(c1)c1c3n2CCNC3CCC1 (stereo not given)	9.6%	1.2%	79.4µM*	6.4%	0.0%	16.3%
C=CCOc1ccc(C(=O)c2ccccc2)c(OCC(=O)NC2(C#N)CCCC2)c1	nt	0.4%	-16.2%	nt	nt	0.1%
CC(C)(C)Nc1c(-c2ccc(O)cc2)nc2ccc(Cl)cn12	-9.7%	1.5%	63.1µM*	-9.5%	?	-15.7%
Cc1cc(NC(=O)C(C)SCC(=O)N(C)Cc2ccccc2F)no1 (stereo not given)	nt	-1.6%	nt	nt	nt	-9.3%
Cc1ccc(OCCSc2nc3ncnc(N)c3[nH]2)cc1	1.3%	9.47µM*	4.5%	-3.1%	-5.1%	?
Cc1c(C(=O)NN2CCCCC2)nn(-c2ccc(Cl)cc2Cl)c1-c1ccc(Cl)cc1	nt	nt	-12.2%	nt	nt	?
NC(COCc1ccccc1)c1csc(NC(=O)Nc2cccc(Cl)c2)n1 (stereo not given)	nt	3.6%	nt	nt	nt	nt
CC(=O)Nc1cccc(Oc2nc(NCCN(C)C)nc3ccsc23)c1	nt	-3.3%	nt	nt	nt	nt
COc1ccc(NCC(=O)Nc2ccc(Cl)cc2C)c(OC)c1	-13.8%	-22.6%	-4.4%	?	31.6µM*	-5.3%
CCCCCOCC1CC(C/C(C)=N/Nc2nc(-c3ccccc3)cs2)C(=O)O1 (stereo not given)	-6.9%	21.2µM*	70.8µM*	?	?	?
SMILES	Tau FP inhib	PLK1 PBD inh	Sfp inh	Tau fluor counter	Tau ThT inhib	VDR inhibitor
Cn1c(=O)c2c(nc(CN3CCN(c4ccccc4F)CC3)n2Cc2ccc(F)cc2)n(C)c1=O	-6.0%	nt	nt	-17.8%	?	-16.8%
O=C1C(Br)=C(c2ccccc2)C(c2ccccc2)=C1c1ccccc1	nt	2.67µM*	nt	nt	nt	?
CCOC(=O)c1sc(=S)n(C)c1NC(=O)c1cccc(Br)c1	-14.1%	10.6µM*	17.8µM*	-23.4%	?	?
CCOC(=O)N1CCc2c(sc3c2c(=O)n(Cc2ccccc2)c(=O)n3CC(=O)Nc2ccc(F)cc2)C1	10µM*	nt	nt	?	7.7%	-7.0%
CC(=O)Nc1ccc(S(=O)(=O)Nc2cc(S(=O)(=O)N3CCCCC3)ccc2O)cc1	nt	-10.2%	nt	nt	nt	-14.4%
C=CCc1cccc(/C=N/NC(=O)CNc2ccccc2)c1O	?	1.1%	5.9%	?	4.4%	4.3%
CSc1ccccc1NC(=O)C1=CC(c2ccc3c(c2)OCO3)=NS(=O)(=O)N1C	?	nt	nt	9.8%	-0.5%	7.9%
CSc1ccc(CN2CCC2(C)C(=O)Nc2cccc(NS(C)(=O)=O)c2)cc1 (stereo not given)	nt	2.8%	nt	nt	nt	nt
Cc1ccc(S(=O)(=O)N2CCC(N3CCN(Cc4ccccc4)C(=O)C3=O)CC2)cc1C	4.3%	nt	nt	-6.6%	-2.4%	0.9%
COc1ccc(CNC(=O)[C@H](C)NC(=O)C2CC(=O)N(c3ccc4c(c3)OCO4)C2)cc1 (stereo not given in full)	nt	-3.7%	13.7%	nt	nt	5.4%
O=c1oc2ccccc2nc1/C=C(O)/C=C\c1ccccc1	?	-4.7%	-18.5%	-25.8%	28.2µM*	?
Cc1cc(NC(=O)CN2CCN(C)CC2)no1	6.3%	11.9µM*	-22.6%	9.7%	5.3%	?
Cc1cc(-c2n[nH]c(=S)n2Cc2ccco2)n(C)n1	8.6%	-10.7%	50.1µM*	-9.1%	-12.6%	-10.0%
Cc1cc(N2CCN(C)CC2)nc2ccc(NC(=O)Nc3ccc(F)cc3)cc12	?	nt	nt	?	?	13.7%
COC(=O)[C@@H]1CC[C@H](C)[C@@H](c2ccc(C)cc2)N1C(=O)c1ccc(/C=N\O[C@@H](C)CN2CCCc3nc(C)c(C)cc32)cc1	3.7%[11.6 µM]	nt	-19.2%	-0.2%[11.6 µM]	-8.3%[11.5 µM]	nt
Cc1ccc2nc(/C(C#N)=C/c3cccc(Br)c3)[nH]c2c1	-3.9%	nt	nt	?	5.01µM*	-6.6%
O=C(O)c1cccc(-n2cccc2C=C2C(=O)c3ccccc3C2=O)c1	3.3%	?	-12.8%	-25.0%	?	8.8%
CSc1ncc(Cl)c(C(=O)Nc2cccc(Cl)c2)n1	nt	0.0%	-4.1%	nt	nt	-3.3%
S=C(NCCCN1CCOCC1)NCCCN1CCOCC1	-11.7%	5.32µM*	7.08µM*	-0.7%	-11.5%	?
Cc1ccc(NS(=O)(=O)c2cc(NC(=O)c3ccc4c(c3)NC(=O)CS4)ccc2C)c(C)c1	?	9.47µM*	10µM*	?	11.2%	?
